Screening results as filed in PubChem BioAssay.
An excerpt weighted towards active compounds, which were near 8.7% of everything screened.
Pf growth 48h: P. falciparum growth inhibition at 48 hours (one generation); Potency, µM (doses to about 28.7 µM), for the others: at the highest dose activity change, negative = inhibition, most hits filed as inhibitors; AID 504832; P. falciparum luciferase growth in erythrocytes, 48 h; 5.9% of 310,000 active
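Firefly luciferase activity from engineered P. falciparum reports growth; inhibitors lower the luminescent signal. Cultures contained 2% hematocrit erythrocytes at 0.1% final parasitemia.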
Vaccinia Venus: vaccinia inhibition (Venus reporter); Vaccinia virus Venus reporter expression, fluorescence; Potency, µM (titrated, usually from 36.5 µM), for the others: at the highest dose activity change, negative = inhibition, usual class: inhibitors; 0.46% of 330,000 active; AID 720580; calls by dose curve; tested in A549 cells; also: nearly all actives have a fitted effect of over 30% in size
Pf growth 96h: P. falciparum growth inhibition at 96 hours | AID 504834 | Potency, µM (highest dose often 28.7 µM), inactives show at the top dose activity change, negative = inhibition, usual class: inhibitors | 6.9% of 320,000 active | P. falciparum luciferase reporter growth, 96 h
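Compounds incubated with erythrocytes infected by luciferase-expressing P. falciparum (2% hematocrit, 0.05% parasitemia final) for 96 hours, 37 C in 5% CO2. Growth inhibition scored as decreased luciferase luminescence.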
AMA1 RON2 block: AMA1-RON2 (P. falciparum) interaction inhibition. AlphaScreen AMA1-biotinylated RON2 peptide binding. Potency, µM (highest dose often 58.2 µM), for the others: at the top dose activity change, negative = inhibition, actives largely listed as inhibitors. 0.2% of 360,000 active. AID 720542;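 also: 0% = vehicle wells and -100% = peptide control; nearly all actives have a fitted effect of over 45% in size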
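AMA1 (3D7) with his tag at 25 nM final met compounds first, then biotinylated RON2 peptide at 25 nM; detection used donor plus acceptor beads, 10 µg/mL apiece, read by AlphaScreen after 30 min at room temperature.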
VACV mCherry inh: inhibitors of vaccinia virus infection (mCherry reporter signal) | Vaccinia virus mCherry reporter infection, fluorescence | Potency, µM (series often up to 36.5 µM), for the others: top-dose activity change, negative = inhibition, actives largely listed as inhibitors | 0.63% of 310,000 active; calls by dose curve; tested in A549 cells; also: nearly all actives have a fitted effect of over 35% in size
* = called active by the depositor; [ ] = dose if it differs, or a comment. Unless noted, calls follow the shape of the dose curve; as a rule, active = well fitted curve in the direction sought with a large enough effect; inconclusive = small, poorly fitted or top-dose-only effect, or another doubt; inactive = no such curve, though single readings can be large; an effect the other way counts as inactive or inconclusive. Unless noted, % is scaled to controls: 0 for no effect and ±100 for the full control effect; potency is read from the fitted curve at half-maximal effect.

How did CCC(C)c1ccccc1OCCn1c(CCNC(=O)C2CCCCC2)nc2ccccc21 (stereo not given) do in these assays?
Vaccinia Venus: -10%; VACV mCherry inh: -21%

Results for COc1ccc(-n2nc(C(=O)N3CCN(c4cccc(C)c4)C(C)C3)c3c4ccccc4n(C)c3c2=O)cc1Cl (stereo not given) ?
Vaccinia Venus: -4%; VACV mCherry inh: inactive

What do the screens show for `Cc1ccc(CN2C(=O)c3ccccc3Sc3ccc(C(=O)N4CCOCC4)cc32)cc1`?
Vaccinia Venus: -11%; VACV mCherry inh: inactive

How did CCc1ccc(-n2c(=O)c3c4c(sc3n(Cc3ccccc3C#N)c2=O)CCCC4)cc1 do in these assays?
Vaccinia Venus: -10%; VACV mCherry inh: -5%

Results for CCCCOc1ccc(CNC(=S)N/N=C/c2ccc(OC)c(OC)c2)cc1 ?
Vaccinia Venus: inconclusive; Pf growth 96h: 4.7µM*; AMA1 RON2 block: 15%

How did Cc1ccc(CNC(=O)c2ccc(N3CCC4(CC3)CC(c3ccccc3)=NO4)c(NC(=O)c3ccccc3)c2)cc1 do in these assays?
Pf growth 48h: 4.7µM*; Vaccinia Venus: -15%; Pf growth 96h: inconclusive; AMA1 RON2 block: -2%; VACV mCherry inh: inactive

What do the screens show for `Cc1cc2ccccc2n1CCNC(=O)c1ccc(S(=O)(=O)N2CCOCC2)cc1`?
Pf growth 48h: 4.1µM*; Vaccinia Venus: -18%; Pf growth 96h: 0%; AMA1 RON2 block: -16%; VACV mCherry inh: inactive

How did COc1ccc(N2C(=O)CCC(C(=O)N3CCCCCC3)C2c2ccc(OC)c(OC)c2)cc1 (stereo not given) do in these assays?
Pf growth 48h: 21%; Vaccinia Venus: -5%; Pf growth 96h: -7%; AMA1 RON2 block: -7%; VACV mCherry inh: -14%

Results for C=CCNC(=O)/C(C#N)=C/c1ccccc1[N+](=O)[O-] ?
Pf growth 48h: -2%; Vaccinia Venus: -12%; Pf growth 96h: 16%; AMA1 RON2 block: 5%; VACV mCherry inh: inconclusive

Results for C[C@@]12C(=O)N(Cc3ccc(Cl)cc3)CC(=O)N1[C@H]1c3ccccc3OC[C@@H]1[C@@H]2c1ccccc1 ?
Pf growth 48h: inconclusive; Vaccinia Venus: -28%; Pf growth 96h: inconclusive; AMA1 RON2 block: -7%; VACV mCherry inh: -7%

What do the screens show for `COC(=O)CC1(c2cccc3ccccc23)C(=O)c2ccccc2C1=O`?
Vaccinia Venus: 2.8µM*; Pf growth 96h: 10%; AMA1 RON2 block: -17%

Results for COc1ccc(NS(=O)(=O)c2csc(C(N)=O)c2)cc1 ?
Pf growth 48h: 7.4µM*; Vaccinia Venus: -7%; Pf growth 96h: inconclusive; AMA1 RON2 block: 12%; VACV mCherry inh: -27%

How did N#Cc1c(N2CCOCC2)nc(N2CCCCC2)c2c1CCN(C1CCCCC1)C2 do in these assays?
Vaccinia Venus: -3%; Pf growth 96h: 1.5µM*; AMA1 RON2 block: -5%

Results for CCN(CC)CCN(C(=O)c1cc2c(ccc3ccccc32)oc1=O)c1nc2cc3c(cc2s1)OCCO3 ?
Pf growth 48h: 94%; Vaccinia Venus: inconclusive; Pf growth 96h: -15%; AMA1 RON2 block: -8%; VACV mCherry inh: 10µM*

What do the screens show for `CN(Cc1nc(Cc2ccccc2F)no1)[C@@H]1CS(=O)(=O)C[C@H]1O`?
Pf growth 48h: 34%; Pf growth 96h: 12µM*; AMA1 RON2 block: 10%

Results for Cc1sc2nc(CSc3ccccc3)nc(NCCN(C)C)c2c1C ?
Pf growth 48h: inconclusive; Vaccinia Venus: -22%; Pf growth 96h: 5.9µM*; AMA1 RON2 block: -8%; VACV mCherry inh: 12%

Results for Cc1ccccc1OCCC(=O)OCC(=O)Nc1ccc(C)c(S(=O)(=O)N2CCCCC2)c1 ?
Vaccinia Venus: 0%; AMA1 RON2 block: 0%; VACV mCherry inh: inactive

Results for O=C(CNC1=NCCC1)c1ccc2c(c1)OCCO2 ?
Pf growth 48h: 6.6µM*; Vaccinia Venus: -13%; Pf growth 96h: inconclusive; AMA1 RON2 block: 11%

What do the screens show for `C[C@H](NC(=O)c1nc[nH]c1C(=O)N[C@@H](Cc1ccccc1)C(=O)OCc1ccccc1)C(=O)OC(C)(C)C`?
Pf growth 48h: 7.4µM*; Vaccinia Venus: -12%; Pf growth 96h: inconclusive; AMA1 RON2 block: 133%; VACV mCherry inh: inactive

What do the screens show for `O=C(Cc1ccc(-n2c(=S)[nH]c3ccccc3c2=O)cc1)N1CCN(c2ccccc2)CC1`?
Pf growth 96h: 82%; AMA1 RON2 block: 21%

How did Cc1nn2c(NCCOCCO)c3c(nc2c1-c1ccccc1)CCC3 do in these assays?
Pf growth 48h: 45%; Vaccinia Venus: -17%; Pf growth 96h: inconclusive; AMA1 RON2 block: 0%; VACV mCherry inh: -7%

How did O=C(COc1ccccc1)Nc1nc(-c2ccc(S(=O)(=O)N3CCOCC3)cc2)cs1 do in these assays?
Pf growth 48h: inconclusive; Vaccinia Venus: -23%; AMA1 RON2 block: -1%; VACV mCherry inh: -7%

Results for CCCCN(C)C(=O)Cn1cnc2sc(C)c(S(=O)(=O)N3CCN(c4ccccc4OC)CC3)c2c1=O ?
Pf growth 48h: 12µM*; Vaccinia Venus: 5%; Pf growth 96h: 3%; AMA1 RON2 block: -1%; VACV mCherry inh: -14%

Results for COc1ccc(F)c(CN2CCOc3ccc(CN4CCC(O)(c5cccnc5)CC4)cc3C2)c1 ?
Vaccinia Venus: -8%; VACV mCherry inh: -20%

How did O=C(Cc1ccccc1)N/N=C/c1ccccc1OCc1ccc(Cl)cc1 do in these assays?
Pf growth 48h: -16%; Vaccinia Venus: -14%; Pf growth 96h: 9%; AMA1 RON2 block: -7%; VACV mCherry inh: inactive

What do the screens show for `COc1ccc(CCNC(=O)c2cc(C(=O)c3cc(Cl)ccc3O)cn(CCc3ccc(OC)cc3)c2=O)cc1`?
Pf growth 48h: 1.7µM*; Vaccinia Venus: -4%; Pf growth 96h: 0.52µM*; AMA1 RON2 block: 10%; VACV mCherry inh: inactive

Results for COc1ccc(N2CCN(S(=O)(=O)c3ccc4c(c3)CCCN4C(C)=O)CC2)cc1 ?
Vaccinia Venus: -11%; VACV mCherry inh: 1%

Results for CCc1cccc(C)c1NC(=O)c1cn2c3c(ccc(Cl)c3c1=O)OC(C)C2 (stereo not given) ?
Vaccinia Venus: -14%; VACV mCherry inh: -20%

What do the screens show for `CCCCc1ccc(N=N/C(C(=O)Nc2cc(OC)c(NC(C)=O)cc2OC)=C(/C)O)cc1`?
Pf growth 48h: inconclusive; Vaccinia Venus: -25%; Pf growth 96h: 4.7µM*; AMA1 RON2 block: -11%[2.32 µM]; VACV mCherry inh: -22%

Results for Cc1cccc(NC(=O)c2nc[nH]c2C(=O)N[C@@H](CCCCNC(=O)OC(C)(C)C)C(=O)OC(C)(C)C)c1 ?
Pf growth 48h: 4.7µM*; Vaccinia Venus: inconclusive; Pf growth 96h: 6.6µM*; AMA1 RON2 block: 110%; VACV mCherry inh: -9%

What do the screens show for `CCn1c(SCC(=O)Nc2ccc(Cl)cc2)nc2nc3c(cc2c1=O)CCCC3`?
Pf growth 48h: inconclusive; Vaccinia Venus: -16%; Pf growth 96h: 13µM*; AMA1 RON2 block: -10%; VACV mCherry inh: 18%

What do the screens show for `Cc1ccc2c(c1)c1c3n2CCN(CC(O)CNC(C)C)C3CCC1` (stereo not given)?
Pf growth 48h: inconclusive; Vaccinia Venus: -19%; Pf growth 96h: 13µM*; AMA1 RON2 block: -12%; VACV mCherry inh: -12%

How did O=C(COc1ccc2ccccc2c1CN1CCOCC1)N1CCc2ccccc21 do in these assays?
Pf growth 96h: 10µM*; AMA1 RON2 block: 10%

What do the screens show for `CCn1cc(C=C2C(=O)N(C)C(=O)N(C)C2=O)c2ccccc21`?
Pf growth 48h: -30%; Vaccinia Venus: -4%; Pf growth 96h: 0.12µM*; AMA1 RON2 block: -9%; VACV mCherry inh: inactive
